ATXN2 expr inh – Primary qHTS for Inhibitors of ATXN expression; HEK-293 ATXN2-luciferase reporter, luminescence, 24 h; Potency, µM (highest dose often 57 µM), inactives show at the top dose activity change, negative = inhibition, actives largely listed as inhibitors; 360,000 tested, 0.72% active; AID 1745845, 2022; note: potency is the fitted concentration of half-maximal effect; % is set by controls: 0 for no effect and ±100 for the full control effect; nearly all actives have a fitted effect of over 55% in size
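qHTS (up to 57 uM final) was run with 24 h compound exposure of reporter cells at 37 °C. Each well was multiplexed: SteadyGlo luminescence measured ATXN2-luciferase expression after a fluorogenic Gly-Phe-AFC viability readout (25 uM final).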
Integrin act MD – qHTS for Activators of Integrin-Mediated Alleviation for Muscular Dystrophy; AID 624291, 2012; alpha7betagal myoblasts, beta-gal FDG fluorescence, 48 h; 350,000 tested, 0.064% active; Potency, µM (top dose mostly 38.3 µM), for the others: at the highest dose activation, most hits filed as activators;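 note: potency is the fitted concentration of half-maximal effect; 100% = response of the positive control SU9516; nearly all actives have a fitted effect of over 60% in size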
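Alpha7betagal+/- myoblasts (passage 13) were plated 16-24 hr, then exposed to compounds (1:260 dilution of DMSO stock) for 48 hours at 37C. After MPER lysis, β-galactosidase reporter activity was read as FDG fluorescence (ex 480/em 540) after 30 minutes.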
D3 antag – qHTS of D3 Dopamine Receptor Antagonist: qHTS | D(3) dopamine receptor (Homo sapiens), P35462 | 360,000 tested, 2.5% active | max response, negative = inhibition, % | D3R cells, DiscoveRx beta-arrestin luminescence, antagonist mode; hits give low values; in the data active = max response below about -50%; inconclusive = no clear call, values can overlap the other calls; note: % is set by controls: 0 for no effect and ±100 for the full control effect
Target sequence (P35462 whole entry, looked up): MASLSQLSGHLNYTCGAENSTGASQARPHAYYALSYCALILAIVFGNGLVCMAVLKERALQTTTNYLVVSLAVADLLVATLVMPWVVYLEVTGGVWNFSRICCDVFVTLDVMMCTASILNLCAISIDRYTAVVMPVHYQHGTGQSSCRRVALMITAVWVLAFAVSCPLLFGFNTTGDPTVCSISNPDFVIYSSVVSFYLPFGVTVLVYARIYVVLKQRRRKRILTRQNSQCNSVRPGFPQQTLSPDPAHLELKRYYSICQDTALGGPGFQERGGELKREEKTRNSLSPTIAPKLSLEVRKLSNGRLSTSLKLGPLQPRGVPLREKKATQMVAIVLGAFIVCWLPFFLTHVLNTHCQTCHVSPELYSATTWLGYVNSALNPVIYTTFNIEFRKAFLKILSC
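Cells plated overnight at 1500 cells/well, then exposed to library compounds with dopamine controls for 90 minutes at 37 degrees C. DiscoveRx reagent added for 30–60 minutes at room temperature; luminescence read, quantitative HTS format.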
ATXN viability – Viability Counterscreen for Primary qHTS for Inhibitors of ATXN expression. S2 cells (HEK-293 line with an ATXN2-luciferase reporter) viability, CellTiter-Fluor protease fluorescence, 24 h. Potency, µM (highest dose often 56.7 µM), actives largely listed as cytotoxic. 400,000 tested, 0.49% active; note: potency is the fitted concentration of half-maximal effect; nearly all actives have a fitted effect of over 40% in size
IL1B secr inh – qHTS for Inhibitors of Inflammasome Signaling: IL-1-beta AlphaLISA Primary Screen | AID 743279, 2014 | 360,000 tested, 4.7% active | THP-1 LPS/ATP IL-1B secretion, AlphaLISA, 16 h; hits give low values | activity change, % at 57.5 µM; in the data active = activity change below about -50%; inconclusive = mostly about -30% to -49%; note: % is set by controls: 0 for no effect and ±100 for the full control effect
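Secreted IL-1B measured by AlphaLISA bead assay after 16 h compound exposure of THP-1 cells; compounds (final up to 57.5 uM) added 1 h before LPS (250 ng/mL) and ATP (1.25 mM) stimulation; lower signal means less secretion.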
DRD3 agonist – qHTS of D3 Dopamine Receptor Agonist: qHTS; D(3) dopamine receptor (Homo sapiens), P35462; D3R DiscoveRx beta-arrestin cells, luminescence, 90 min; max activation, %; 410,000 tested, 0.58% active; AID 652048, 2013; in the data active = max activation above about 30%; note: 0% is about no effect
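Agonist-mode cell screen: cells plated at 1500/well and incubated overnight at 37 °C, then exposed to library compounds for 90 min at 37 °C. Detection reagent was added for 30–60 min at room temperature, and luminescence was read.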
Starred values were filed as active, the others as inactive; i = inactive; ? = inconclusive; nt = not tested or not shown; [ ] = dose if it differs, or a comment. An excerpt weighted towards active compounds, which were near 7% of everything screened. Unless noted, calls come from the whole dose curve; as a rule, active = well fitted curve in the direction sought with a large enough effect; inconclusive = small, poorly fitted or top-dose-only effect, or another doubt; inactive = no such curve, though single readings can be large; an effect the other way counts as inactive or inconclusive.

SMILES	ATXN2 expr inh	Integrin act MD	D3 antag	ATXN viability	IL1B secr inh	DRD3 agonist
CCO[C@H]1OC(C(=O)NCc2ccccc2)=C[C@@H](C)[C@@H]1CCCO	12.1%	9.8%	37.7	i	15.9	-1.2
Cn1cc(SCC(=O)Nc2nc3ccccc3s2)c2ccccc21	25.1µM*	13.3%	0.0	i	-11.1	-5.3
CC(=O)c1nc(N2C(=O)CC(Cc3cccc(C)c3)C2=O)sc1C (centres undefined)	-6.9%	13.7%	-55.4*	i	0.0	8.1
C[C@H](CO)N1C[C@H](C)[C@@H](CN(C)C(=O)Nc2ccc(C(F)(F)F)cc2)Oc2ccc(NS(=O)(=O)c3ccc(F)cc3)cc2C1=O	-38.8%	-6.1%	0.1	?	-22.8	-5.4
Cc1ccc(-c2nnc(COC(=O)c3ccco3)o2)cc1	8.4%	9.0%	-95.4*	i	16.2	-5.1
O=C(Oc1c(-c2ccccc2)c(=O)n2c3c(cccc13)CC2)c1ccc(Cl)cc1	-7.5%	4.0%	33.8	i	14.9	13.2
Cc1ccc(NC(=O)c2ccc(S(=O)(=O)N3CC(C)CC(C)C3)cc2)cc1S(=O)(=O)N1CCOCC1 (centres undefined)	-13.9%	-17.3%	-17.5	i	-22.3	-2.6
Cc1c(C(C)C)c(=O)n(-c2ccc(S(=O)(=O)NC3CCCCC3)cc2)n1C	?	-33.9%	-10.7	i	-53.8*	1.4
Clc1ccc(Cc2nc(-c3ccncc3)no2)cc1	nt	13.1%	5.3	i	-16.4	-2.3
Cc1ccc(C23CC4CC(CC(CC(=O)NC(C)(C)CO)(C4)C2)C3)cc1	nt	25.3%	0.1	i	34.5	0.5
O=C(C1=C[C@H](c2ccc(C(F)(F)F)cc2)C[C@H](OCCCCO)O1)N1CCN(Cc2ccc3c(c2)OCO3)CC1	-31.5%	11.2%	?	?	-66.6*	-27.0
CCc1ccc(NC(=O)CSc2nc(=O)n(CCCN(C)C)c3c2CCC3)cc1	-4.7%	-50.5%	-14.4	?	-13.8	2.9
CC1Cc2ccccc2N1CC(=O)Nc1ccc(N2CCOCC2)cc1 (centres undefined)	-13.8%	-3.7%	-7.4	i	-12.7	-2.9
Cc1nnc(NC(=O)CSc2ncnc3scc(-c4ccccc4)c23)s1	-14.4%	?	14.3	i	26.0	-6.6
O=C(/C(=C/O)N=Nc1ccccc1)c1cccs1	?	-2.6%	14.3	?	-74.1*	12.8
CCOC(=O)N1CCc2c(sc3c2c(=O)n(-c2ccccc2C(F)(F)F)c(=O)n3Cc2ccccc2C)C1	nt	nt	nt	nt	nt	-7.9
CCC(CO)Oc1cc(NCc2ccccc2)c2ncn(C(C)C)c2c1 (centres undefined)	-22.1%	-22.8%	4.6	?	13.5	37.0*
CN(CC(=O)N1CCCc2c1c(=O)oc1ccc(O)cc21)Cc1ccccc1	-5.4%	3.1%	-68.4*	i	2.5	-10.8
O=C(CN1CCC(C(=O)c2ccc(F)cc2)CC1)Nc1ccc(F)cc1	-14.8%	-40.5%	-70.8*	i	-12.8	0.6
COc1ccc(C(CNC(=O)Cc2ccccc2F)N2CCCCC2)cc1 (centres undefined)	6.0%	0.0%	?	i	6.0	-32.6
Brc1ccc(C2Nc3cccc4cccc(c34)N2)cc1	-10.9%[2.22 µM]	-21.1%	-63.3*	i	0.1	-12.2
C1=C(CCNc2ncnc3c2[nH]c2ccccc23)CCCC1	?	-44.3%	4.1	14.1µM*	-84.0*	1.9
O=C(Nc1ccccc1)c1ccc(NC2CCCCC2)c(S(=O)(=O)N2CCOCC2)c1	2.6%	-26.9%[7.66 µM]	-6.9	i	-52.4*	-3.7
O=C(NCCCN1CCOCC1)c1ccccc1N1C(=O)[C@@H]2Cc3c([nH]c4ccccc34)C(c3ccc(F)cc3)N2C1=O (some centres undefined)	-8.6%	17.8%	15.6	i	-6.3	32.9*
COc1ccc(C2NC(=O)N(C)C3=C2C(=O)N(c2ccc(Br)cc2)C3)cc1 (centres undefined)	-3.3%	nt	nt	?	nt	7.9
SMILES	ATXN2 expr inh	Integrin act MD	D3 antag	ATXN viability	IL1B secr inh	DRD3 agonist
COc1ccc(CC(N)c2csc(NC(=O)c3cc(C(C)(C)C)oc3C)n2)cc1 (centres undefined)	?	nt	8.4	28.2µM*	-56.7*	8.7
COc1ccccc1N1CCN(C(=O)c2sc3ncnc(N4CCN(c5ccccn5)CC4)c3c2C)CC1	?	-3.4%	88.5	?	-75.4*	3.8
CC(C)c1ccc(NC(=O)CSc2nc(=O)n(CCCN3CCOCC3)c3c2CCC3)cc1	-9.7%	?	5.4	i	-62.6*	-5.2
Cc1ccc(OCc2nc(C#N)c(NCc3ccc4c(c3)OCO4)o2)cc1	-1.1%	37.3%	0.0	i	-64.2*	1.0
Cn1c(=O)c(=O)n(C)c2cc(S(=O)(=O)CCC(=O)NCc3ccccc3)ccc21	-16.9%	-10.4%	14.1	nt	3.4	3.5
COc1cc(/C=C/c2cccc[n+]2C)ccc1OCC(=O)Nc1ccccc1C	-1.4%	0.0%	-3.5	i	-5.7	-0.4
OC(COc1ccc(F)cc1)CN1CCN(c2ccccc2F)CC1 (centres undefined)	nt	25.9%	-18.0	i	13.3	-8.6
CCS(=O)(=O)NCCc1csc2nc(-c3ccc(C)cc3)nn12	nt	nt	nt	nt	nt	0.5
COc1ccc(COC(=O)C2=C(C)NC(=O)NC2c2ccc(F)cc2)cc1 (centres undefined)	-23.4%	23.2%	3.3	i	-52.4*	5.1
COc1ccc([N+](=O)[O-])c(S(=O)(=O)c2ccc(Cl)cc2)n1	?	-55.1%	-95.1*	nt	-94.5*	-10.5
COc1ccc2cc(CNCCOCCOCCNCc3ccc4cc(OC)ccc4c3)ccc2c1	?	-54.4%	?	nt	-98.6*	-1.9
Fc1cccc(-c2cc3nc4c(c(NCc5ccco5)n3n2)CCCC4)c1	84.2%	-45.5%	14.9	i	-92.3*	17.9
CCOC(=O)C1(CC2CC2)CCN(C(=O)c2cc(OC)nc3ccccc23)CC1	21.5%	-29.5%	13.5	i	-17.4	12.0
O=C(NCCC1=CCCCC1)C1CCC(CNc2nc(=S)[nH]c3ccccc23)CC1 (centres undefined)	?	0.0%	-83.4*	nt	-26.7	-12.6
CN(C)c1ccc(-n2cccc2)cc1	-1.9%	6.2%	-2.0	i	0.5	5.5
COc1ccccc1C(CNC(=O)c1cccc(NS(=O)(=O)c2ccc(C)c(F)c2)c1)N1CCCC1 (centres undefined)	-9.8%	0.7%	5.8	?	?	-15.6
CCc1nc2ccc(C(=O)N(CC)CCN(C)C)cn2c1N(C)Cc1ccc(OC)cc1	2.0%	nt	-2.2	i	-23.7	-18.1
CCOc1ccc(CNC(=O)c2ccc3c(c2)c(C)c(C)n3C)cc1	nt	nt	nt	nt	nt	-11.7
CCN(CC)C(=O)[C@H]1CC(CC(=O)NCCC2=CCCCC2)C(=O)N2CCc3c([nH]c4ccc(OC)cc34)[C@]12C (some centres undefined)	-7.6%	-21.9%	0.0	i	?	41.0*

High-throughput results from PubChem BioAssay.
